In PubChem BioAssay (NCI) one finds growth data, which are given here for 13 compounds.

Common to all, as to test: NCI-60 one-dose screen, 48 h (100 = growth as untreated, 0 = no growth, -100 = all killed)
Conditions in all cases: 10 µM unless noted

Test [1] relates to HCT-15 colon.
For test [2], the system named is HT29 colon.
Test [3] has as its system SNB-75 CNS.
Test [4] concerns SNB-19 CNS.
The subject of test [5] is U251 CNS.
In test [6] the test system is PC-3 prostate.
Test [7] concerns SK-MEL-5 melanoma.
In test [8] the test system is UACC-62 melanoma.
Test [9] concerns LOX IMVI melanoma.
Test [10] has as its system SK-MEL-28 melanoma.

Compounds without any hit were thinned out: in the full panel of roughly 83,000, 20% have a hit.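 For each line, cells grew in 96-well plates with the test compound present at a single concentration for 48 hours.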 A number with no mark means an inactive call. Activity calls are given as the source filed them. The calls were made as follows: active = growth percent below 10; inactive = the rest.

Regarding `Cc1cc(-c2ccccc2)on1`, the growth was 101% in test [1]; 106% in test [2]; 99.2% in [3]; 104% in test [4]; 108% in test [5]; 97.7% in test [6]. Also, the growth in [7] was 109%; in test [8], 110%; in [9], 99.4%; in test [10], 109%.

In the case of `Clc1cc(Cl)cc(-c2cnc3nonc3n2)c1`, the growth is 64.4% in test [1]; 92.8% in test [2]; 99% in test [3]; 93.4% in [4]; 106% in [5]; 90.9% in test [6]. Moreover, the growth in test [7] was 107%; in test [8], 83.1%; in test [9] it was 95%; in test [10], 91.5%.

In the case of `O=C1OCC2=C1C(c1ccccc1)c1cc3c(cc1N2CCO)OCO3` (stereo not given), the growth in test [1] was 24%; in test [2], 12.5%; in test [3], 31.4%; in test [4], 36%; in test [5], 20.3%; in test [6] it was 24.5%. For the same compound, the growth in test [7] is -12.3% (active); in test [8] it was 28.9%; in test [9], 37%; in [10] it was 50.5%.

On to `C[Si](C)(C)C(c1ccccc1)c1ccccc1`, for which the growth was 91.8% in test [1]; 101% in test [2]; 102% in test [3]; 111% in test [4]; 100% in test [5]; 80.3% in [6]. The growth in test [7] is 115%; in test [8] it was 108%; in [9], 95.9%; in [10], 115%.

Regarding `COc1cc(C2CC(c3ccccc3)=NN2C=O)ccc1Oc1nc2c(c(=O)n(C)c(=O)n2C)n1C` (stereo not given), the growth in test [1] is 87.9%; in [2], 69.9%; in [3], 92%; in [4], 61.9%; in [5] it was 86.5%; in test [6] it was 72.8%. The growth in test [7] was 59.2%; in [8], 86.2%; in test [9], 55%; in test [10], 95.1%.

`Nc1nc(NC2CC2)cc(-c2cccc(Cl)c2Cl)n1`: the growth in test [1] is 25%; in [2], 13.6%; in test [3] it was 39.2%; in test [4], 59.1%; in test [5], 39.1%; in test [6] it was 64.6%. Besides, the growth is 46.5% in test [7], 36.1% in test [8], 40.7% in test [9] and 68.7% in test [10].

For the compound `Clc1ccc(-c2cnc3nonc3n2)s1`, the growth in [1] was 54.4%; in test [2], 83%; in [3], 102%; in test [4], 91.4%; in test [5], 87.9%; in test [6] it was 51.8%. The growth in [7] is 24.5%; in test [8], 54.9%; in [9], 36.5%; in test [10] it was 94.4%.

As to `CN1C(=O)N(C)C2C1NN=c1s/c(=C\c3ccc(Br)cc3)c(=O)n12` (stereo not given), the growth in test [1] was 22.8%; in test [2] it was 10.7%; in test [3] it was 11.4%; in test [4], 34.9%; in test [5], 29.3%; in [6], 18.3%. Further, the growth is 14% in [7], 27.9% in test [8], 35.8% in test [9] and 71.1% in test [10].

With `CC(C)CCSc1nc(-c2ccc(F)cc2)c(C#N)c(N2CCN(C)CC2)n1`, the growth in test [1] was 83.6%; in test [2], 82.2%; in test [3], 73%; in test [4], 91.7%; in [5] it was 77.6%; in test [6], 65%. Besides, the growth in [7] was 90.4%; in [8] it was 87.2%; in test [9], 77.6%; in test [10] it was 96.5%.

For the compound `COc1ccc(Oc2nc(Nc3ccc(N4CCOCC4)cc3)ncc2NC(=O)Nc2cccc(OC)c2)cc1`, the growth is 84% in test [1]; 54.2% in [2]; 80.1% in [3]; 72% in test [4]; 48.8% in test [5]; 48.4% in test [6]. In addition, the growth in test [7] was 22.5%; in [8] it was 46.8%; in test [9], 76.7%; in test [10] it was 61.4%.

Consider `Cc1nn(-c2cccc(Cl)c2)c(C)c1N=Nc1ccc(Br)cc1`, for which the growth in test [1] is 94.4%; in test [2] it was 74.7%; in test [3] it was 91.9%; in [4] it was 97.9%; in test [5], 92.5%; in test [6] it was 80.9%. For the same compound, the growth was 97.5% in test [7], 81.7% in test [8], 101% in [9] and 92.3% in [10].

In the case of `COc1ccc(-c2cc(-c3cc4ccccc4oc3=O)n(-c3ccccc3)n2)cc1`, the growth in test [1] is 103%; in [2] it was 83.8%; in test [3], 77%; in test [4] it was 82%; in test [5], 31.4%; in test [6], 76.1%. The growth is 94.5% in test [7], 80.3% in test [8], 59.8% in test [9] and 106% in test [10].

On to `COc1cc(Nc2ncccc2/C=C/C(=O)c2cc(OC)c(OC)c(OC)c2)cc(OC)c1OC`, for which the growth was 74.2% in [1]; 67.8% in [2]; 67.9% in [3]; 80.2% in test [4]; 50.8% in test [5]; 74.1% in test [6]. The growth is 53.9% in test [7], 65.8% in [8], 17.1% in test [9] and 90.5% in test [10].
